Results reported in the supplement of paper PMC10849652.
Of roughly 8,800 targets only a part is listed; those with a hit were picked by preference. About 0.5% of all pairs of compound and target were hits.

Key:
Assay in all cases: log2 fold change, soluble protein after heating vs DMSO (PISA); higher = thermal stabilisation; K562 lysate, 10 uM; active = over 0.2 and 3.5 SD of the protein, either way, in both replicates (recomputed)
[1] = compound: C#Cc1cccc(Nc2ncnc3cc(OCCOC)c(OCCOC)cc23)c1 [erlotinib]
Outline: (§1)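 Thermal stability, expressed as log-two fold change relative to solvent controls, is given from duplicates. Crude K562 extract in PBS pH 7.4 with 1 mM MgCl2, at 1 mg/mL protein, was treated with 10 μM compound for 30 min and heated in aliquots for 3 min across 48°C-58°C. After pooling, adjustment to 0.5% NP-40 at 4°C and centrifugation at 21,000xg for 90 min, supernatant protein was measured by TMTpro 16plex LC-MS/MS with channel sums equalised.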

[2] = compound: C/C(=N\NC(=O)C1=CC(=CC=C1)S(=O)(=O)N2CCOCC2)/C3=C(C=CC(=C3)Cl)O
Outline: as §1

[3] = compound: C1=CC(=CC=C1C2=NC3=C(N2)C=C(C=C3)C(=O)N)OC4=CC=C(C=C4)Cl
Outline: as §1

[4] = compound: C1=CC2=C(C=CC(=C2)/C=C\3/C(=O)NC(=NCC4=CC=CS4)S3)N=C1
Outline: as §1

[5] = compound: C1=CC2=NC=CN=C2C=C1/C=C/3\C(=O)NC(=O)S3
Outline: as §1

[6] = compound: C1=CC=C(C=C1)C2=NC(=C(N2)C3=CC=NC=C3)C4=CC(=C(C=C4)Cl)O
Outline: as §1

[7] = compound: C1=CC=C2C(=C1)C3=NNC4=CC=CC(=C43)C2=O
Outline: as §1

[8] = compound: C1CCN(C1)C(=O)NC2=CC=CC(=C2)NC3=NC=C(C(=N3)NCCC4=CN=CN4)Br
Outline: as §1

[9] = compound: C1CN(CCC1(CC2=CC=C(C=C2)Cl)N)C3=NC=NC4=C3C=CN4
Outline: as §1

[10] = compound: C1COCCN1CCN2C3=CC=CC=C3N=C2NC(=O)C4=CC(=CC=C4)[N+](=O)[O-] [IRAK-1-4 Inhibitor I]
Outline: as §1

[11] = compound: C=CC(=O)N1CCC[C@@H](n2nc(-c3ccc(Oc4ccccc4)cc3)c3c(N)ncnc32)C1 [ibrutinib]
Outline: as §1

[12] = compound: CC(=O)c1cnc2ccc(-c3cc(Cl)c(O)c(Cl)c3)nc2c1N[C@H]1CC[C@H](CN(C)C)CC1
Outline: as §1

[13] = compound: CC(C)(C)Cn1c(N)nc2ccc(-c3[nH]c(C(C)(C)C)nc3-c3ccc(F)cc3)nc21 [ralimetinib]
Outline: as §1

[14] = compound: CC(C)(O)CC(=O)NCCn1ccc2ncnc(Nc3ccc(Oc4cccc(C(F)(F)F)c4)c(Cl)c3)c21
Outline: as §1

[15] = compound: CC(C)C1=C2N=C(C=C(N2N=C1)NCC3=CC=CC=C3)NCCCCCCN
Outline: as §1

[16] = compound: CC1=C(C(CC(=O)N1)C2=CC=C(C=C2)C(F)(F)F)C(=O)NC3=C(C=C4C(=C3)C=NN4)F
Outline: as §1

[17] = compound: CC1=C(C2=C(C=C1)C(=O)C3=CC=CC=C3N2CCCN)C
Outline: as §1

[18] = compound: CC1=C(C=C(C=C1)NC(=O)C2=CC(=CC=C2)C(C)(C)C#N)NC3=CC4=C(C=C3)N=CN(C4=O)C
Outline: as §1

[19] = compound: CC1=C(C=C(C=C1)NC(=O)C2=CC(=CC=C2)N(C)C)NC(=O)C3=CC=C(C=C3)O
Outline: as §1

[20] = compound: CC1=CC=C(C=C1)SC2=C3C=C(SC3=CN=C2)C(=O)N
Outline: as §1

Measured: log2 fold change

TTC5 (UniProt Q8N0Z6)
inactive: [1] -0.015 | [2] -0.089 | [3] -0.014 | [4] -0.034 | [5] 0.041 | [6] 0.022 | [7] 0.016 | [8] 0.017 | [9] 0.033 | [10] -0.008 | [11] 0.019 | [12] 0.007 | [13] 0.017 | [14] 0.001 | [15] 0.042 | [16] -0.089 | [17] -0.01 | [18] 0.017 | [19] 0.016 | [20] -0.001

TTK (UniProt P33981)
Chain of UniProt P33981 (P33981 whole entry, looked up): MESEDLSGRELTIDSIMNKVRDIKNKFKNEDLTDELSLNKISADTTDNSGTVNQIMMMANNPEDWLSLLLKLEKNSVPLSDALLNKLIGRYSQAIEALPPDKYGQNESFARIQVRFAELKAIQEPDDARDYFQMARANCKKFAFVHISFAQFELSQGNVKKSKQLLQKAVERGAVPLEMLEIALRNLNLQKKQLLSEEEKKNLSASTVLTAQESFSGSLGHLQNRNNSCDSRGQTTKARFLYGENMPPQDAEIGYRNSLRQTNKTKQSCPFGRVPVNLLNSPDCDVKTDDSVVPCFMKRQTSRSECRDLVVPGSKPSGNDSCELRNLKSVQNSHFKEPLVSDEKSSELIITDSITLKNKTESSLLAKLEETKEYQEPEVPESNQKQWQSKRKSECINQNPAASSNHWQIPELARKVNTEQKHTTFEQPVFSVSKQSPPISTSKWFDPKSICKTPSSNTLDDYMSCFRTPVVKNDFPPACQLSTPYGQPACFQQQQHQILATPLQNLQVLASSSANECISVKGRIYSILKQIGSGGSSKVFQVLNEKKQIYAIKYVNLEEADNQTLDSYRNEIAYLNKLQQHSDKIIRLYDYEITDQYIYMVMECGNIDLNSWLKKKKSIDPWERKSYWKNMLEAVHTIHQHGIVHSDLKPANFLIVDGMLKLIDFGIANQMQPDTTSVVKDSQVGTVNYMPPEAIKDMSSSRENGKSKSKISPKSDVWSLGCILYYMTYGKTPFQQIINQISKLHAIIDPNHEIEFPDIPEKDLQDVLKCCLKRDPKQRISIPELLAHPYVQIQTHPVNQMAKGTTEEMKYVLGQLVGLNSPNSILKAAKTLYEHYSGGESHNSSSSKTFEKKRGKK
inactive: [1] -0.032 | [2] -0.1 | [3] 0.09 | [4] -0.034 | [5] 0.004 | [6] 0.039 | [7] 0.258 | [8] 0.054 | [9] -0.039 | [10] -0.032 | [11] 0.008 | [12] 0.111 | [13] 0.025 | [14] -0.036 | [15] 0.001 | [16] 0.018 | [17] -0.008 | [18] -0.011 | [19] 0.017 | [20] 0.013

TMEM87B (UniProt Q96K49)
Chain of UniProt Q96K49 (Q96K49 whole entry, looked up): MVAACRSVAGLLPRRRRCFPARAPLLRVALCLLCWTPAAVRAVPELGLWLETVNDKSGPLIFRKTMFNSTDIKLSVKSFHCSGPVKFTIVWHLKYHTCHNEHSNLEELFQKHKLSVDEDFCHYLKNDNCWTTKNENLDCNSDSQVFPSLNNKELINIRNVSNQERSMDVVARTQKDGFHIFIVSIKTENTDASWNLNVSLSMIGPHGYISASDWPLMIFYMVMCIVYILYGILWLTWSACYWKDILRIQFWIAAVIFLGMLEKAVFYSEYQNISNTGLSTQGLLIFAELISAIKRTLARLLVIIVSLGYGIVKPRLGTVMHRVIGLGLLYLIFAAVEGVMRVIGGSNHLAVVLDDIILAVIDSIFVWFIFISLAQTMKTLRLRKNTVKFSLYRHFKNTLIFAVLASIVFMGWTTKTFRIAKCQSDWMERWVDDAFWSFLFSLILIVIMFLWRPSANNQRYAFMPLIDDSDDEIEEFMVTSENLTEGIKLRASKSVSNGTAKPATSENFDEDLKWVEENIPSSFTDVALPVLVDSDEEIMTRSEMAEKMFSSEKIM
inactive: [1] -0.016 | [2] 0.103 | [3] 0.093 | [4] -0.003 | [5] 0.117 | [6] 0.03 | [7] -0.019 | [8] 0.006 | [9] -0.008 | [10] -0.045 | [11] -0.076 | [12] -0.017 | [13] -0.003 | [14] -0.001 | [15] -0.047 | [16] -0.011 | [17] -0.01 | [18] -0.012 | [19] 0.028 | [20] -0.012

TBC1D20 isoform 3 (UniProt Q96BZ9)
inactive: [1] -0.073 | [2] 0.142 | [3] -0.113 | [4] 0.043 | [5] 0.117 | [6] -0.038 | [7] -0.018 | [8] 0.033 | [9] 0.023 | [10] 0.132 | [11] 0.078 | [12] -0.016 | [13] 0.001 | [14] -0.14 | [15] -0.082 | [17] 0.05 | [18] -0.171 | [19] 0.019 | [20] -0.005

TMEM161B (UniProt Q8NDZ6)
Chain of UniProt Q8NDZ6 (Q8NDZ6 whole entry, looked up): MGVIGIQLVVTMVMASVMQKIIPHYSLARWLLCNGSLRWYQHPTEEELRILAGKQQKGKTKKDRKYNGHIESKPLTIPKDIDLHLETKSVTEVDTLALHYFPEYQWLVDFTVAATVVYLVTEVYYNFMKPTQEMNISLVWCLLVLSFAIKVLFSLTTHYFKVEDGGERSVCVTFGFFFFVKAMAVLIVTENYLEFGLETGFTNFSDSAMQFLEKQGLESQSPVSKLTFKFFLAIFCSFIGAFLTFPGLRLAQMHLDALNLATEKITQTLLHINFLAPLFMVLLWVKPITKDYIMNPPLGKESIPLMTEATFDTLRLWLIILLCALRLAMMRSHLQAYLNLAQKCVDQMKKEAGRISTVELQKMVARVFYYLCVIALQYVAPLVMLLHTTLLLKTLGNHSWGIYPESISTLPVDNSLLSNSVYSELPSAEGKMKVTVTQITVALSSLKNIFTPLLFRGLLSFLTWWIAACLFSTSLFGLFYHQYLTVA
inactive: [1] 0.051 | [2] -0.08 | [3] -0.017 | [4] 0.174 | [5] 0.007 | [6] -0.068 | [7] -0.133 | [8] 0.052 | [9] -0.01 | [10] 0.09 | [11] -0.026 | [12] 0.197 | [13] 0 | [14] -0.224 | [15] -0.113 | [16] -0.005 | [18] 0.027 | [19] 0.108 | [20] -0.012

TUBB4A (UniProt P04350)
inactive: [1] 0.036 | [3] 0.015 | [5] -0.016 | [6] -0.066 | [8] 0.017 | [9] -0.001 | [10] 0.086 | [11] 0.007 | [12] -0.018 | [13] 0.074 | [14] 0.039 | [15] 0.088 | [16] 0.009 | [17] -0.086 | [18] -0.085 | [19] -0.015 | [20] -0.068

TFPI isoform 2 (UniProt P10646)
inactive: [2] 0.01 | [4] 0.113 | [7] -0.171 | [18] -0.034

TRAF7 (UniProt Q6Q0C0)
inactive: [2] 0.006 | [4] -0.042 | [6] -0.026 | [7] -0.151 | [8] -0.05 | [9] 0.116 | [10] -0.047 | [13] 0.046 | [14] -0.091 | [16] 0.023 | [17] -0.022 | [18] 0.07 | [19] -0.031

TUBA4A (UniProt C9JQ00)
inactive: [5] -0.18 | [11] 0.125

UBAP2L isoform 1 (UniProt Q14157)
Chain of UniProt Q14157 (Q14157 whole entry, looked up): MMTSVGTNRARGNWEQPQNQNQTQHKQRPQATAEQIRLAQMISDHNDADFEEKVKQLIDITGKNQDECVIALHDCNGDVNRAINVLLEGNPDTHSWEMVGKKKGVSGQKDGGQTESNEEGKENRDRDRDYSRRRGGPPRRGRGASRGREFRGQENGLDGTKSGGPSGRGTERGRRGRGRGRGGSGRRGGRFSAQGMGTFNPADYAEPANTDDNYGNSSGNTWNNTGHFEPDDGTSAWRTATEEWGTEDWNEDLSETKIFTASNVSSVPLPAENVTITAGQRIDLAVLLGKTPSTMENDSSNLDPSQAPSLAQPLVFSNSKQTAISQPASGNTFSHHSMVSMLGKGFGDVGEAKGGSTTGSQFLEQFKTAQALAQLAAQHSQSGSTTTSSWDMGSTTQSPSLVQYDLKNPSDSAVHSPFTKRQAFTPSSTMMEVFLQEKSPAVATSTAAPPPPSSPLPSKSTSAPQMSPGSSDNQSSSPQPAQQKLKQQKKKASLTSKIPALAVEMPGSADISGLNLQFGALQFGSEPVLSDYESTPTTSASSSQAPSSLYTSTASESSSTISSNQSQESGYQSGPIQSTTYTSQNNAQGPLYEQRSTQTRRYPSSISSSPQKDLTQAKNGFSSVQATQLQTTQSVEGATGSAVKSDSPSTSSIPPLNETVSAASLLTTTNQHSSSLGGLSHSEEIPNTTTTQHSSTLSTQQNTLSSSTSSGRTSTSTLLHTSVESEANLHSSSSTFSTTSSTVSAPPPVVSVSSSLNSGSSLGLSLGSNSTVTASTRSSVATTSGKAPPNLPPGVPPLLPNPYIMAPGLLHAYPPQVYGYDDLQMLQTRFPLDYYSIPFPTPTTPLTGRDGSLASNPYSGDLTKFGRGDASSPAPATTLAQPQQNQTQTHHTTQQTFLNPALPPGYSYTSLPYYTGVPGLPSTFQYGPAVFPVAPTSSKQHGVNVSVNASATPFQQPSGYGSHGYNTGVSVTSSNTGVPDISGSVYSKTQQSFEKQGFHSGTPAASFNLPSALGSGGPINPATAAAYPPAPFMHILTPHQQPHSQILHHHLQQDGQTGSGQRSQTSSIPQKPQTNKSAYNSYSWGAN
active: [18] -0.833
inactive: [5] 0.081 | [6] -0.367 | [10] 0.084 | [11] -0.075 | [13] -0.306 | [14] -0.123 | [16] 0.114 | [19] -0.161

TFPT (UniProt P0C1Z6)
inactive: [1] -0.078 | [3] 0.037 | [5] -0.186 | [11] 0.046 | [12] 0.1 | [15] -0.053 | [17] -0.145 | [20] -0.06

TCF3 isoform 2 (UniProt P15923)
Chain of UniProt P15923 (P15923 whole entry, looked up): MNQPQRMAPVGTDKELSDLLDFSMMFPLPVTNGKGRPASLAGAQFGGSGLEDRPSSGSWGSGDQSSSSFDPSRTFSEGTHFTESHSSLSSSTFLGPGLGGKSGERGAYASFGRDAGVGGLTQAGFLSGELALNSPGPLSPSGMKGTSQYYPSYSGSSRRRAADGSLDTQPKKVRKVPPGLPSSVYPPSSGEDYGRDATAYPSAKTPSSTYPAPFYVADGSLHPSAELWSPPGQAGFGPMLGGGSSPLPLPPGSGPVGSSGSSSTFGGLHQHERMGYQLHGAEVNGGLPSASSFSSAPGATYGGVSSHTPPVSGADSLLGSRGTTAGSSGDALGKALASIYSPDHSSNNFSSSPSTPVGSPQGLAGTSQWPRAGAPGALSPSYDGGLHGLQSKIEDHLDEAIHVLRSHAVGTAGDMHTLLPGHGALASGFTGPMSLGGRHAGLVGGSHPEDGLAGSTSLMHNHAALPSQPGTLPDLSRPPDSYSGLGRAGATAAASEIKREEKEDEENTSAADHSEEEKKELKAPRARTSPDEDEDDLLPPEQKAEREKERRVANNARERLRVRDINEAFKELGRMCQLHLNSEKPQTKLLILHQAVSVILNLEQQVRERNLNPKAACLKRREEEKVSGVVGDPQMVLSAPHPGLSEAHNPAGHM
inactive: [1] 0.131 | [3] -0.049 | [6] 0.154 | [10] -0.249 | [13] -0.118 | [14] -0.103 | [15] 0.046 | [18] -0.1 | [19] 0.118

TNFAIP3 (UniProt P21580)
Chain of UniProt P21580 (P21580 whole entry, looked up): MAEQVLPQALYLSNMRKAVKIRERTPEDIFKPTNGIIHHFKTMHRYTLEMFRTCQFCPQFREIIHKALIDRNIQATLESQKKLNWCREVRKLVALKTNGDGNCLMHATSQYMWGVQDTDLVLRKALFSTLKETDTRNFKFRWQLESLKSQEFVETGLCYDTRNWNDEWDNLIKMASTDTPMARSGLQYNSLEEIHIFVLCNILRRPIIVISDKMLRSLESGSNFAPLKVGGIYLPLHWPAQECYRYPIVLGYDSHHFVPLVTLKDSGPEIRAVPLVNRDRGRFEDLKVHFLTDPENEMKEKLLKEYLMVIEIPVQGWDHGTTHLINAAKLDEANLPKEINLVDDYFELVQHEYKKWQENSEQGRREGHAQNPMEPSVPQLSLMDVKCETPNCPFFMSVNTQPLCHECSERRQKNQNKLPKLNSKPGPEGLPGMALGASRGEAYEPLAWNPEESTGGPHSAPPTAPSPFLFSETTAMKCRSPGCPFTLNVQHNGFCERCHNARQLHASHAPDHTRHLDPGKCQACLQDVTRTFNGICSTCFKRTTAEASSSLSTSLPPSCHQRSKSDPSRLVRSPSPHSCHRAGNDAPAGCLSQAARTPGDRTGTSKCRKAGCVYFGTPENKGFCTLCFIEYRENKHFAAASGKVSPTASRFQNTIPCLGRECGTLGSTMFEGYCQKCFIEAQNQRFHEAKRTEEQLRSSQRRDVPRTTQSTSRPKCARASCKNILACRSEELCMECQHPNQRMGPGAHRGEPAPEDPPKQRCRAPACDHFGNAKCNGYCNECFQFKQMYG
inactive: [1] 0.018 | [3] 0.024 | [5] 0.03 | [6] -0.049 | [8] -0.296 | [9] 0.09 | [10] 0.047 | [11] -0.123 | [12] -0.1 | [13] -0.056 | [14] 0.005 | [15] -0.045 | [16] 0.003 | [17] 0.016 | [18] -0.035 | [19] 0.068 | [20] 0.053

TLE3 isoform 5 (UniProt Q04726)
inactive: [1] 0.036 | [3] -0.068 | [5] 0.237 | [6] 0.06 | [8] -0.068 | [9] 0.01 | [10] -0.021 | [11] 0.045 | [12] -0.022 | [13] -0.027 | [14] -0.077 | [15] -0.061 | [16] 0.138 | [17] -0.053 | [18] 0.093 | [19] 0.018 | [20] -0.035

TXNRD2 isoform 3 (UniProt Q9NNW7)
inactive: [1] 0.024 | [3] 0.035 | [6] 0.14 | [10] -0.006 | [13] -0.018 | [14] -0.323 | [15] -0.303 | [19] 0.079

TPD52L2 isoform 3 (UniProt O43399)
inactive: [1] 0.008 | [3] -0.036 | [5] -0.028 | [6] -0.049 | [10] 0.029 | [11] 0.288 | [13] 0.167 | [14] -0.038 | [15] 0.017 | [16] -0.007 | [19] 0.107

UBAP2 (UniProt Q5JV08)
inactive: [16] -0.097

TENM4 (UniProt Q6N022)
inactive: [5] -0.334 | [11] -0.043 | [12] 0.035 | [18] 0.162 | [20] -0.109

TEDC1 (UniProt Q86SX3)
Chain of UniProt Q86SX3 (Q86SX3 whole entry, looked up): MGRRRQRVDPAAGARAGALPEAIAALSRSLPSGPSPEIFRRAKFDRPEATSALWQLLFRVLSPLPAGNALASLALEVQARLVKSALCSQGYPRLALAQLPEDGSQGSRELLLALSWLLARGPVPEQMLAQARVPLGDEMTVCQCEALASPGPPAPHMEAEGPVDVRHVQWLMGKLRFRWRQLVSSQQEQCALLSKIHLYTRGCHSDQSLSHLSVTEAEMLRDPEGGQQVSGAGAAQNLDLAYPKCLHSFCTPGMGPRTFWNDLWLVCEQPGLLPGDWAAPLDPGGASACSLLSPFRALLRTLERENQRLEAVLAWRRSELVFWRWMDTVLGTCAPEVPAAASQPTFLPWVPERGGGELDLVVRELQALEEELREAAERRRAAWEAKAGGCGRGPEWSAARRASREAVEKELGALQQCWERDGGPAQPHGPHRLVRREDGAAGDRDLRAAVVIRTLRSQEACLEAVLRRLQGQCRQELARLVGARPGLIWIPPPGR
inactive: [1] 0.05 | [3] 0.057 | [6] 0.05 | [8] -0.127 | [9] -0.048 | [10] -0.06 | [12] -0.023 | [13] -0.049 | [14] -0.001 | [15] -0.066 | [16] 0 | [17] -0.033 | [18] -0.018 | [19] 0.082 | [20] -0.024

UBAP2L (UniProt F8W726)
inactive: [2] -0.074 | [4] 0.048 | [7] 0.168 | [12] 0.275 | [20] -0.025
active: [18] -0.547

TNIK isoform 5 (UniProt Q9UKE5)
inactive: [5] 0.008 | [6] 0.134 | [10] -0.038 | [11] 0.07 | [12] 0.345 | [13] 0.016 | [14] -0.026 | [17] -0.091 | [18] 0.276 | [19] -0.004 | [20] -0.136

TMPO isoform 2 (UniProt P42167)
inactive: [2] -0.053 | [4] 0.044 | [5] 0.143 | [7] -0.121 | [8] 0.163 | [9] 0.038 | [11] -0.108 | [17] -0.006
